Assay results published in PubChem BioAssay AID1259311 (ICCB-Longwood Screening Facility, Harvard Medical School, 2017).
Values joined by “and” are separate entries in the source; they are usually repeats but may differ in a detail not shown here. Equal entries are not always repeated. Among all 330,000 compounds or so, about 1,100 (0.33%) were called active. Cut-off read from the data, not from the text of the source: active = inhibition above about 85%; inactive = the rest. The entries come from a sample that favours actives as a whole.

Experiment: growth inhibition of S. aureus RN4220, primary screen, OD600 (AID 1259311);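 note: plate controls were untreated cells for no effect and reference antibiotic for full effect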
Details: OD600, 16 h, hits give high values

Compound | inhibition
COC(=O)NN=C(C)c1ccc(Br)cc1 | 0.736% (inactive)
COc1c(N2CCN(C(=S)Nc3ccccc3F)C(C)C2)c(F)cc2c(=O)c(C(=O)O)cn(C3CC3)c12 (stereo unspecified) | 99.8% (active)
O=C(O)CC1(CC(=O)Nc2cccc(C(F)(F)F)c2)CCCC1 | 3.93% (inactive)
Cc1cc(=O)n2[nH]c(-c3cccc(Cl)c3)cc2n1 | 0.714% (inactive)
NC(COc1cc(Cl)cc(Cl)c1)=NO | 1.6% (inactive)
N#CC1=C(SCc2ccc(C#N)cc2)N=C(N)C(c2nc(-c3ccccc3)cs2)C12CCCCC2 (stereo unspecified) | 98.3% (active)
CCOC(=O)C=c1sc(=Cc2c(OCC)ccc3ccccc23)c(=O)n1CC(=O)NCC1CCCO1 (stereo unspecified) | -2.12% (inactive)
CC1CN(C(=S)Nc2ccccc2F)CC(C)O1 (stereo unspecified) | -2.44% (inactive)
O=C(COC(=O)c1ccc(F)cc1)NCC1COc2ccccc2O1 (stereo unspecified) | -4.66% (inactive)
COc1ccc(C2CC(=O)C=C(c3ccc(C)cc3)C2)cc1 (stereo unspecified) | 5.1% (inactive)
O=C(NN=Cc1c[nH]c2ccccc12)c1ccc(O)c(O)c1 | -0.918% (inactive)
C#CCOCCOCCOCCNc1nc(N2CCN(C(=O)C(Cc3cc4ccccc4[nH]3)n3cc(C(N)CC(C)C)nn3)CC2)nc(N2CCN(C(=O)C(Cc3ccc(O)cc3)n3cc(C(N)C(C)CC)nn3)CC2)n1 (stereo unspecified) | -1.75% (inactive)
COc1ccc(CN(Cc2ccc(OC)cc2)C(=O)c2cccs2)cc1 | 6.45% (inactive)
O=C(Nc1nnc(C2COc3ccccc3O2)o1)c1ccc(F)cc1 (stereo unspecified) | 98.2% (active)
CC(CC(=O)Nc1ccc([N+](=O)[O-])cc1)=NNC(=O)C1CC12CCC2 (stereo unspecified) | 3.47% (inactive)
Cn1c(SCC(=O)NN=Cc2ccc([N+](=O)[O-])s2)nnc1-c1ccccc1 | 94.9% (active)
COc1ccc(-c2nnc(NC(=O)CS(=O)(=O)c3ccc(Cl)cc3)o2)c(OC)c1 | 3.79% (inactive)
COc1ccc(CC(O)=C(C#N)c2nc3ccccc3[nH]2)cc1OC | -2.45% (inactive)
Cc1c(CCO)sc[n+]1CC(=O)OC12CC3CC(CC(C3)C1)C2 | 4.95% (inactive)
O=C(Cn1cnc2ccccc21)NN=Cc1ccccn1 | -0.52% (inactive)
CC(=O)OC1CC[C@@]2(C)C(CCC3C4CCC(C(C)O)[C@@]4(C)CC(=O)C32)C1 (stereo partly specified) | 3.21% (inactive)
CCOC1OC(C(=O)N2CCCCCCC2)=CC(c2ccc(C(F)(F)F)cc2)C1CCCO (stereo unspecified) | 7.41% (inactive) and 6.78% (inactive)
O=C1CCC(O)CCN1CCC(Sc1ccccc1)c1ccccc1 (stereo unspecified) | 10.9% (inactive)

Compound | inhibition
N=C1C(c2nc3ccccc3s2)=C(O)CN1NC(=O)c1ccc([N+](=O)[O-])cc1 | 31.5% (inactive)
CON=Cc1ccc(Sc2ccc(C)cc2)c([N+](=O)[O-])c1 | -19% (inactive)
O=C(NC(Nc1nc2ccc([N+](=O)[O-])cc2s1)(C(F)(F)F)C(F)(F)F)c1ccccc1 | 100% (active)
Cc1ccc(S(=O)(=O)N(Cc2cccc([N+](=O)[O-])c2)C(=O)N2CCN(C)CC2)cc1 | 2.8% (inactive)
COc1ccccc1C=NNC(=O)CO | 5.18% (inactive)
CCN(CC)S(=O)(=O)c1cccc(-c2n[nH]c(=S)n2N=Cc2ccc(OC)cc2)c1 | 15% (inactive)
Cc1c(NC(=O)C(=O)C=C(O)c2ccccc2)c(=O)n(-c2ccccc2)n1C | -0.817% (inactive)
O=C1C(=O)N(CC2COc3ccccc3O2)c2ccccc21 (stereo unspecified) | 5.32% (inactive)
CCCOc1ccc(C=NNC(=O)CSCc2ccc([N+](=O)[O-])cc2)cc1OCC | 3.47% (inactive)
CC1CN(C(C)CO)C(=O)c2cccc(NC(=O)c3ccc(-c4nccs4)cc3)c2OC1CN(C)C(=O)NC1CCCCC1 (stereo unspecified) | 4.31% (inactive)
Cc1ccc(NCC(=O)NN=Cc2ccc([N+](=O)[O-])o2)cc1 | 7.24% (inactive)
CCc1ccc2c(c1)C1(NN=C(c3ccccc3)S1)C(=O)N2 (stereo unspecified) | 92.6% (active)
Cc1c(CN2CCC(CO)(CCOc3ccccc3)CC2)[nH]c2ccc(Cl)cc12 | 97.5% (active)
COc1ccccc1CN1CCN(C(c2ccccc2)c2ccccc2)CC1 | -0.651% (inactive)
Cc1nc2cc(NC(=O)Nc3cccc(F)c3)ccc2n1C | 2.6% (inactive)
c1ccc(C(c2ccccc2)N2CCN(Cc3nnnn3C3CCCCC3)CC2)cc1 | -1.54% (inactive)
CCN1CC2C3C(=O)N(C)C(=O)C3[C@](Cc3ccccc3)(C1=O)N2C(=O)c1ccccc1 (stereo partly specified) | 1.95% (inactive)
COc1cccc(C=NNc2cc(-n3nc(C)cc3-c3ccccc3)ncn2)c1O | 99.8% (active)
Cc1cc(C)cc(C(=O)NC2C(=O)N3C(C(=O)O)=C(CSc4nnc(C)s4)CSC23)c1 (stereo unspecified) | 99.5% (active)
S=c1[nH]nc(COc2ccccc2)n1N=C/C=C/c1ccccc1 | 7.1% (inactive)
CCCn1c(=O)c(-c2ccccc2)c(O)c2ccccc21 | 4.44% (inactive)
CC(C)CCn1c(=O)c(C(=O)NN=Cc2cccc(F)c2)c(O)c2ccccc21 | 101% (active)
CCc1ccc(NC(=O)c2ccc(Cn3cc([N+](=O)[O-])cn3)cc2)cc1 | 18.3% (inactive)

Compound | inhibition
Cc1ccc(NC(=O)CN2C(=O)SC(=Cc3cccn3-c3cccc(C(=O)O)c3)C2=O)cc1C | 8.73% (inactive)
CC1(C)CC(N2CCN(C(c3ccccc3)c3ccccc3)CC2)=CC(=[N+]2CCCCC2)C1 | 100% (active)
O=C(Nc1nnc(-c2ccccc2)o1)c1cc(-c2cccs2)nc2ccccc12 | 100% (active)
N#C/C(=C/c1ccc(Cl)cc1)NC(=O)c1ccccc1 | -6.37% (inactive)
O=C(CCl)N(Cc1cccc([N+](=O)[O-])c1)c1cccc(Cl)c1 | 94.9% (active)
COC(=O)C1=C(C(=O)OC)C2Nc3ccccc3[C@@]23CC(C(=O)OC)N(C(=O)c2cccs2)C3=N1 (stereo partly specified) | 2.73% (inactive)
Nc1nonc1-n1nnc(C(=O)NN=Cc2ccncc2)c1CN1CCCCC1 | 1.52% (inactive)
O=C(c1cccc([N+](=O)[O-])c1)N1CCN(Cc2ccccc2)CC1 | 2.33% (inactive)
O=S(=O)(NCc1ccccn1)c1ccc(Br)s1 | 8.79% (inactive)
Cc1cccc(C(=O)Oc2ccccc2C=NNc2ccc([N+](=O)[O-])cc2)c1 | -8.66% (inactive)
O=S(=O)(NN=Cc1cccc(F)c1)c1ccccc1 | 29.9% (inactive)
O=C(NCc1ccccc1)C1=CC(c2ccc(C(F)(F)F)cc2)CC(OCc2ccc(CO)cc2)O1 (stereo unspecified) | 5.86% (inactive)
Cc1ccc(C=NNC(=O)CSc2nc3ccccc3c(=O)n2-c2ccccc2)s1 | -0.0121% (inactive)
CC(C)(C=NO)N(O)C=C1C=CC(=O)C=C1 | 1.68% (inactive)
O=C(Nc1ccc2ccccc2c1)Nc1ccc2snnc2c1 | 106% (active)
CC(C)(C)Cc1nnc(NC(=O)c2cc(-c3ccccc3)nc3ccccc23)s1 | -1.74% (inactive)
O=C(CC(=O)NN=Cc1ccc(Cl)cc1Cl)NCc1ccccc1 | 3.6% (inactive)
Cc1ccc(C=NNC(=O)c2ccco2)cc1 | -0.191% (inactive)
CC(C)c1nnc(NC(=O)COC(=O)/C=C/c2ccc([N+](=O)[O-])cc2)s1 | -2.74% (inactive)
Cc1cc(C(=O)CCl)c(C)n1CC1COc2ccccc2O1 (stereo unspecified) | 93.5% (active)
CN(C)c1ccc(C(=NO)C(F)(F)F)cc1 | 19.2% (inactive)
Cc1cc(C(=O)NN=Cc2ccncc2)c(C)o1 | -0.256% (inactive)
Cc1cc(Cl)ccc1OCCCC(=O)NN=Cc1cccc([N+](=O)[O-])c1 | -5.47% (inactive)

Compound | inhibition
Cc1ccc(N2C(=O)C3N=NN(CC(=O)N4N=C(c5cccc6ccccc56)CC4c4ccccc4)C3C2=O)cc1 (stereo unspecified) | 1.33% (inactive)
O=C(NN=Cc1ccc(F)cc1)c1ccc(F)cc1 | 4.01% (inactive)
COc1cccc(C=NNC(=O)CSCC(=O)Nc2ccccc2)c1O | 3.38% (inactive)
COc1cc(C(=O)NN=Cc2cn(Cc3cccc(F)c3)c3ccccc23)ccc1O | -2.54% (inactive)
CC(=NN=C(c1ccccc1)c1ccccc1)c1ccco1 | 7.82% (inactive)
CN1CCN(CCC(=O)NN=Cc2cc([N+](=O)[O-])ccc2O)CC1 | 88.7% (active)
Cc1cc(NC(=O)COc2ccc([N+](=O)[O-])cc2)no1 | -0.977% (inactive)
CC(Oc1ccc2ccccc2c1)C(=O)NNC(=S)NC(=O)c1ccco1 (stereo unspecified) | 92.3% (active)
NC1=NCC(Cc2ccc(O)cc2)N1CC1CCCCC1 (stereo unspecified) | 4.08% (inactive) and -3.38% (inactive)
COc1ccc(CN2CCC(=O)N(C(CO)CC(C)C)CC2)cc1 (stereo unspecified) | 3.45% (inactive)
CON=Cc1ccc(N2CCOCC2)c([N+](=O)[O-])c1 | 6.02% (inactive)
Cc1nnc(SCC2=C(C(=O)O)N3C(=O)C(NC(=O)Cn4nc(C)c(Cl)c4C)C3SC2)s1 (stereo unspecified) | 99.6% (active)
COc1ccc(C(CCN(Cc2ccc(OC)c(OC)c2)C(=O)CCl)c2ccccc2)cc1 (stereo unspecified) | 85.5% (active)
Cc1ccc(O)c(C(=O)C=Cc2ccc3c(c2)OCCO3)c1 | -1.13% (inactive)
CC(=O)OCC(=O)C1CCC2C3CCC4CC(O)CC[C@]4(C)C3C(=O)C[C@]12C (stereo partly specified) | 2.69% (inactive)
O=C(NC(C(=O)NN=Cc1ccccn1)c1n[nH]c(=O)c2ccccc12)c1ccccc1 (stereo unspecified) | 0.248% (inactive)
Cc1nc2c(-c3ccccc3)c(C)[nH]n2c(=O)c1Cl | 5.58% (inactive)
Cc1nnc(SCc2cc(=O)[nH]c(N3CCN(Cc4ccccc4)CC3)n2)s1 | 1.62% (inactive)
Cc1ccc(C(=O)NNC(=O)C(C)Oc2ccc3ccccc3c2)o1 (stereo unspecified) | 0.442% (inactive)
COc1ccc(C(C)=NNC(=O)C(NC(=O)c2ccccc2)c2n[nH]c(=O)c3ccccc23)c(OC)c1 (stereo unspecified) | 1.72% (inactive)
CC1=NOC(=O)C1=Cc1ccc(-c2ccc(Cl)c(C(=O)O)c2)o1 | 3.22% (inactive)
CCOc1cc(C=NO)ccc1OCc1ccccc1F | 7.66% (inactive)
